According to PubChem BioAssay AID1159580 (chemical genetic matrix, 2015):
About 2,000 (36%) of roughly 5,500 compounds were called active. About 18% were inconclusive and are not listed. Cut-off read from the data, not from the text of the source: active = normalized growth mostly below about 0.91 (no sharp cut-off); inconclusive = no clear call, values can overlap the other calls; inactive = mostly above about 0.92. The list shows a part of the results.

Assay: chemical genetic growth profiling, strain panel (AID 1159580);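 note: tested at 20 µM; growth read once vehicle control cultures reached saturation at 30 °C; 1 = growth at the plate median or of vehicle wells; lower values mean less growth of the strain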
Details: growth OD

Measured: normalized growth

NCCc1cccc(O)c1
inactive: S. cerevisiae deletion strains, locus YAL013W, strain DEP1, active compounds read low 1.01 | S. cerevisiae deletion strains, locus YBR021W, strain FUR4, active compounds read low 0.972 | S. cerevisiae deletion strains, locus YBR229C, strain ROT2, active compounds read low 0.983 | S. cerevisiae deletion strains, locus YCL029C, strain bik1, active compounds read low 0.981 | S. cerevisiae deletion strains, locus YDL035C, strain GPR1, active compounds read low 1.01 | S. cerevisiae deletion strains, locus YDL074C, strain BRE1, active compounds read low 1.01 | S. cerevisiae deletion strains, locus YDL101C, strain DUN1, active compounds read low 0.985 | S. cerevisiae deletion strains, locus YDL134C, strain PPH21, active compounds read low 0.984 | S. cerevisiae deletion strains, locus YDL185W, strain tfp1, active compounds read low 0.989 | S. cerevisiae deletion strains, locus YDL192W, strain arf1, active compounds read low 0.979 | S. cerevisiae deletion strains, locus YDR101C, strain arx1, active compounds read low 0.985 | S. cerevisiae deletion strains, locus YDR150W, strain NUM1, active compounds read low 1 | S. cerevisiae deletion strains, locus YDR162C, strain NBP2, active compounds read low 0.996 | S. cerevisiae deletion strains, locus YDR318W, strain mcm21, active compounds read low 0.983 | S. cerevisiae deletion strains, locus YDR388W, active compounds read low 0.981 | S. cerevisiae deletion strains, locus YDR502C, strain sam2, active compounds read low 0.992 | S. cerevisiae deletion strains, locus YEL061C, strain CIN8, active compounds read low 0.994 | S. cerevisiae deletion strains, locus YER110C, active compounds read low 0.985 | S. cerevisiae deletion strains, locus YER155C, strain BEM2, active compounds read low 0.951 | S. cerevisiae deletion strains, locus YER167W, strain BCK2, active compounds read low 0.982 | S. cerevisiae deletion strains, locus YGL078C, strain dbp3, active compounds read low 0.989 | S. cerevisiae deletion strains, locus YGL086W, strain mad1, active compounds read low 0.976 | S. cerevisiae deletion strains, locus YGL248W, strain PDE1, active compounds read low 0.982 | S. cerevisiae deletion strains, locus YGR078C, strain PAC10, active compounds read low 1 | S. cerevisiae deletion strains, locus YGR135W, strain pre9, active compounds read low 0.982 | S. cerevisiae deletion strains, locus YGR229C, strain SMI1, active compounds read low 1.05 | S. cerevisiae deletion strains, locus YGR252W, strain gcn5, active compounds read low 0.952 | S. cerevisiae deletion strains, locus YHR030C, strain SLT2, active compounds read low 0.994 | S. cerevisiae deletion strains, locus YHR079C, strain IRE1 (second series), active compounds read low 0.986 | S. cerevisiae deletion strains, locus YHR094C, strain hxt1, active compounds read low 0.992 | S. cerevisiae deletion strains, locus YHR129C, strain ARP1, active compounds read low 0.987 | S. cerevisiae deletion strains, locus YHR200W, strain rpn10, active compounds read low 0.974 | S. cerevisiae deletion strains, locus YIL066C, strain RNR3, active compounds read low 0.996 | S. cerevisiae deletion strains, locus YIL073C, strain SPO22, active compounds read low 0.946 | S. cerevisiae deletion strains, locus YIL125W, strain kgd1, active compounds read low 0.984 | S. cerevisiae deletion strains, locus YIR030C, strain dcg1, active compounds read low 0.991 | S. cerevisiae deletion strains, locus YJL095W, strain BCK1, active compounds read low 1 | S. cerevisiae deletion strains, locus YJL134W, strain LCB3, active compounds read low 0.992 | S. cerevisiae deletion strains, locus YJL168C, strain set2, active compounds read low 0.987 | S. cerevisiae deletion strains, locus YJL187C, strain SWE1 (second series), active compounds read low 0.991 | S. cerevisiae deletion strains, locus YJR043C, strain POL32, active compounds read low 0.979 | S. cerevisiae deletion strains, locus YJR075W, strain HOC1, active compounds read low 0.998 | S. cerevisiae deletion strains, locus YKL009W, strain mrt4, active compounds read low 0.965 | S. cerevisiae deletion strains, locus YKL068W, active compounds read low 0.992 | S. cerevisiae deletion strains, locus YKL085W, strain MDH1 (second series), active compounds read low 0.987 | S. cerevisiae deletion strains, locus YKL085W, strain MDH1, active compounds read low 0.987 | S. cerevisiae deletion strains, locus YKL190W, strain CNB1, active compounds read low 0.997 | S. cerevisiae deletion strains, locus YKR001C, strain vps1, active compounds read low 0.976 | S. cerevisiae deletion strains, locus YLR039C, strain RIC1, active compounds read low 0.972 | S. cerevisiae deletion strains, locus YLR058C, strain SHM2, active compounds read low 0.992 | S. cerevisiae deletion strains, locus YLR102C, strain apc9, active compounds read low 0.99 | S. cerevisiae deletion strains, locus YLR262C, strain YPT6, active compounds read low 0.997 | S. cerevisiae deletion strains, locus YLR268W, strain sec22, active compounds read low 0.989 | S. cerevisiae deletion strains, locus YLR330W, strain CHS5, active compounds read low 0.99 | S. cerevisiae deletion strains, locus YLR342W, strain FKS1 (second series), active compounds read low 0.963 | S. cerevisiae deletion strains, locus YLR371W, strain rom2, active compounds read low 0.991 | S. cerevisiae deletion strains, locus YLR418C, strain cdc73, active compounds read low 0.985 | S. cerevisiae deletion strains, locus YML016C, strain PPZ1, active compounds read low 0.985 | S. cerevisiae deletion strains, locus YML032C, strain rad52, active compounds read low 0.978 | S. cerevisiae deletion strains, locus YML124C, strain tub3, active compounds read low 0.989 | S. cerevisiae deletion strains, locus YMR078C, strain ctf18, active compounds read low 0.983 | S. cerevisiae deletion strains, locus YMR223W, strain ubp8, active compounds read low 0.979 | S. cerevisiae deletion strains, locus YMR263W, strain SAP30, active compounds read low 1 | S. cerevisiae deletion strains, locus YMR307W, strain GAS1, active compounds read low 0.991 | S. cerevisiae deletion strains, locus YNL067W, strain RPL9B, active compounds read low 1.01 | S. cerevisiae deletion strains, locus YNL128W, strain TEP1, active compounds read low 1.03 | S. cerevisiae deletion strains, locus YNL153C, strain GIM3, active compounds read low 0.996 | S. cerevisiae deletion strains, locus YNL233W, strain BNI4, active compounds read low 0.989 | S. cerevisiae deletion strains, locus YNL250W, strain rad50, active compounds read low 0.984 | S. cerevisiae deletion strains, locus YNL271C, strain bni1, active compounds read low 0.991 | S. cerevisiae deletion strains, locus YNL298W, strain CLA4, active compounds read low 0.98 | S. cerevisiae deletion strains, locus YNL307C, strain MCK1, active compounds read low 0.981 | S. cerevisiae deletion strains, locus YNL322C, strain KRE1, active compounds read low 0.998 | S. cerevisiae deletion strains, locus YNR052C, strain pop2, active compounds read low 0.987 | S. cerevisiae deletion strains, locus YOL006C, strain TOP1, active compounds read low 0.986 | S. cerevisiae deletion strains, locus YOL012C, strain htz1 0.834 | S. cerevisiae deletion strains, locus YOL147C, strain pex11, active compounds read low 0.986 | S. cerevisiae deletion strains, locus YOR061W, strain CKA2, active compounds read low 0.991 | S. cerevisiae deletion strains, locus YOR069W, strain VPS5, active compounds read low 0.988 | S. cerevisiae deletion strains, locus YOR136W, strain idh2, active compounds read low 0.975 | S. cerevisiae deletion strains, locus YOR144C, strain elg1, active compounds read low 0.986 | S. cerevisiae deletion strains, locus YOR184W, strain ser1, active compounds read low 0.965 | S. cerevisiae deletion strains, locus YOR316C, strain cot1, active compounds read low 0.989 | S. cerevisiae deletion strains, locus YPL055C, strain LGE1, active compounds read low 1.04 | S. cerevisiae deletion strains, locus YPL241C, strain CIN2, active compounds read low 1 | S. cerevisiae deletion strains, locus YPR119W, strain clb2, active compounds read low 0.992 | S. cerevisiae deletion strains, locus YPR141C, strain kar3, active compounds read low 0.988 | S. cerevisiae deletion strains, locus YPR163C, strain tif3, active compounds read low 0.984 | S. cerevisiae deletion strains, locus YPR167C, strain met16, active compounds read low 0.981 | S. cerevisiae deletion strains, strain wtn01, active compounds read low 0.987 | S. cerevisiae strains, strain wild type, active compounds read low 1.02
